From PubChem BioAssay
Dicer inh: inhibitors of human Dicer processing of pre-microRNA. Q9UPY3. hit rate 6% among 47,000. cat-ELCCA pre-miR-21 Dicer processing, chemiluminescence; active compounds read high. z-score at 25 µM; in the data active = z-score above about 3, passing the limit was not always enough;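 note: plate controls were vehicle for no effect and no enzyme for full effect; higher signal means more uncleaved substrate so more Dicer inhibition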
Target sequence (Q9UPY3 whole entry, looked up): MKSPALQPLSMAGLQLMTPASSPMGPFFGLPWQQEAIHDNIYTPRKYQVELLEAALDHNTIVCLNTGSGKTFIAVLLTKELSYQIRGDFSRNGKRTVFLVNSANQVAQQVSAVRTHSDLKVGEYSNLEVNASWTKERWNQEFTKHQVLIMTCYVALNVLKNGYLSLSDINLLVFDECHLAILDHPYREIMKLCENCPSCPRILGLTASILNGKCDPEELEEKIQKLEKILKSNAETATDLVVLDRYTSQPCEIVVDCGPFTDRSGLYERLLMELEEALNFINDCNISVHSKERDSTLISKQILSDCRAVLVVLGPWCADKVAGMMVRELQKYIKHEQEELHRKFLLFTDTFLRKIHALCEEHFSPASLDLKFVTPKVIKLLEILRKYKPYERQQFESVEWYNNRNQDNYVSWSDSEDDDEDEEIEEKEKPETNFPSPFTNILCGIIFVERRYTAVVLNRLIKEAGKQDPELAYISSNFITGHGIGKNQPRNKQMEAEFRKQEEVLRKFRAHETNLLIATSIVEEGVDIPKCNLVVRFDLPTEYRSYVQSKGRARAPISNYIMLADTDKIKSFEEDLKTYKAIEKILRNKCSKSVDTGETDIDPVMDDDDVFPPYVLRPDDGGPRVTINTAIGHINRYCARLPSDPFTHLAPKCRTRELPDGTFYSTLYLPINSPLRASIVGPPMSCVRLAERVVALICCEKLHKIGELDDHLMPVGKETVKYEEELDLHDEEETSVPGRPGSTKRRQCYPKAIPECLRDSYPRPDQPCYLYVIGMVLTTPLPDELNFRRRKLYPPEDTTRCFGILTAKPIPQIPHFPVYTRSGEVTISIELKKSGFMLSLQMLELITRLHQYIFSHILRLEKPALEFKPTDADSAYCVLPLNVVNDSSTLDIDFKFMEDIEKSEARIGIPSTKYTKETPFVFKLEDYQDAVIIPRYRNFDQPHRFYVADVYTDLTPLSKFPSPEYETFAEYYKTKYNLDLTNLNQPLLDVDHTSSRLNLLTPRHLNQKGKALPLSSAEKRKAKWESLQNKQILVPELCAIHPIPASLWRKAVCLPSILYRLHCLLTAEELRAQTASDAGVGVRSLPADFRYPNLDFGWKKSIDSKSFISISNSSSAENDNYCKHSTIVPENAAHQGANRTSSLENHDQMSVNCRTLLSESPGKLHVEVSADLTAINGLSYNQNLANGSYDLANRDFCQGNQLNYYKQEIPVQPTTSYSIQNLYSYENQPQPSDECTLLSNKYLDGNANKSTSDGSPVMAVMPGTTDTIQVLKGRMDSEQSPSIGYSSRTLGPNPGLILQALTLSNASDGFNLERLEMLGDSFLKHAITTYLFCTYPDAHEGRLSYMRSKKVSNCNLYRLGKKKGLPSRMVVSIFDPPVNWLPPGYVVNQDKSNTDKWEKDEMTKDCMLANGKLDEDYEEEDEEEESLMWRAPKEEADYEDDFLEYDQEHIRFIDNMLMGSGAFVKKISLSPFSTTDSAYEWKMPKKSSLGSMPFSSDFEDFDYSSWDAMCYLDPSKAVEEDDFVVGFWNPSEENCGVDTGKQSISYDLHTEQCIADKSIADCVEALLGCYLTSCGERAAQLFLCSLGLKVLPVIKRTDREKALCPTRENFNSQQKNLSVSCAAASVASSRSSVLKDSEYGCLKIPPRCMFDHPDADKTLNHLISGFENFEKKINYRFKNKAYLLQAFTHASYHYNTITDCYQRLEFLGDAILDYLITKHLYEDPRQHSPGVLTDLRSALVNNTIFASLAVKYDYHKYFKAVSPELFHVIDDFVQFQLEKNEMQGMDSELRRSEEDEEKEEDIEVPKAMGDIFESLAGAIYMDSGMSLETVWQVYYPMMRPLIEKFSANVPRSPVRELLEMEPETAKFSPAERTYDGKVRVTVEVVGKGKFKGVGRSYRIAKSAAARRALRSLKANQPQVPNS
* hit, by the source's call. The entries come from a sample that favours hits as a whole.

SMILES	Dicer inh
COc1ccc2c(c1)CCc1sc(NC(=O)c3ccco3)nc1-2	3.1*
CC(=O)/C(C=Nc1cc(C)on1)=C(\C)O	-1
Cc1ccc(N2C(=O)c3oc4ccccc4c(=O)c3C2c2cccc(Br)c2)nc1 (stereo not drawn)	2.9
Cc1cccc2nc(CSc3nncn3-c3ccccc3)cn12	-0.94
Cc1cc2c3c(c1)c(OS(=O)(=O)c1cc([N+](=O)[O-])ccc1C)c(-c1ccccc1)c(=O)n3CCC2	-2.9
COc1cc(C2Nc3cccc4cccc(c34)N2)ccc1O	3.6*
COc1c(Br)csc1-c1nc(-c2ccc(C(F)(F)F)cc2)no1	-0.15
CSC1=C(C#N)C(=O)NC(c2ccc(Cl)cc2Cl)S1 (stereo not drawn)	1
O=C(O)CCCC(=O)Nc1cccc2cccnc12	0.9
O=C1SC(Nc2ccc(F)cc2)C(=O)N1c1ccccc1 (stereo not drawn)	1.9
c1cc(-c2nc3ccccc3o2)nc(-c2nc3ccccc3o2)c1	0.28
COc1cc([N+](=O)[O-])c(OC)cc1SCC(=O)NNC(=S)Nc1cccc(Cl)c1	-0.45
COc1ccc(C2OC(=O)c3ccccc3S2)cc1Br (stereo not drawn)	-0.31
CCCOC(=O)c1c(NC(=O)Cn2nc([N+](=O)[O-])cc2C)sc2c1CCCC2	4.3*
O=S(=O)(c1c(Cl)cc(C(F)(F)F)cc1Cl)N1CCOCC1	-1.9
COc1ccc(OCc2nc(-c3cccs3)no2)cc1	0.06
CCc1ccc(CNc2nc3ccccc3n2C)cc1	3.4*
CSc1ccc(OS(=O)(=O)c2cc(S(=O)(=O)c3ccccc3)cs2)cc1	-0.69
C/C(=N/OC(=O)c1ccsc1)c1oc(C)nc1C	-1.6
CN1CCN(c2oc(-c3ccc(F)cc3)nc2C#N)CC1	0.07
Cn1c(SCC(=O)c2ccc(Cl)cc2)nnc1SCC(=O)c1ccc(Cl)cc1	-0.58
O=[N+]([O-])c1cccc(-c2cc(-c3cccs3)cc(-c3ccccc3)n2)c1	-1.3
Cc1sc2ncnc(SCC(=O)OCC(C)C)c2c1C	-0.2
CCOC(=O)CCc1nc2ccccc2[nH]1	0.58
COc1cc(Cl)cc(OC)c1NC(=S)N1CCN2C(=O)c3ccccc3C21c1ccccc1 (stereo not drawn)	2.5
SMILES	Dicer inh
Cc1cc2n(n1)C(c1cccc(O)c1)Nc1ccccc1-2 (stereo not drawn)	0.25
Cc1ccccc1NCc1c(C#N)c2ccccc2n1C	3.5*
CCOC(=O)Oc1ccc2c(=O)c(Oc3ccc(C(C)(C)C)cc3)coc2c1	1.5
O=c1[nH]c2c(F)cccc2c(O)c1-c1ccccc1	-0.48
O=C1CCC2=C(CCCC2)N1c1ccccc1	0.58
CC1(C)Cc2cc3c(cc2C(SCc2ccccc2)=N1)OCCO3	-0.25
COc1cccc(-n2cc(-c3ccc(F)cc3)nc2SCC(=O)c2cccs2)c1	-1.7
Cc1ccc(OCCN2C(=O)C(=O)c3cc(C)ccc32)cc1	3.1*
CCN(CC)C(=O)/C(C#N)=C/c1cc(O)c(O)c([N+](=O)[O-])c1	3.8*
COc1ccc2c(c1)-c1c(sn(-c3ccccc3OC)c1=S)C(C)(C)N2	6.6*
CCOc1cc(-n2cccc2)c(OCC)cc1N1CCOCC1	-0.44
Nc1ccc2oc(-c3cccc4ccccc34)nc2c1	5.2*
CCN1C(=O)C(O)(CC(=O)c2ccncc2)c2ccccc21 (stereo not drawn)	1.9
Cc1ccc2nc(-c3ccc(N4C(=O)c5cccnc5C4=O)cc3)sc2c1	-1.4
O=C(COc1ccc(Cl)cc1)N1CCN(Cc2ccc3c(c2)OCO3)CC1	0.41
Cc1ccccc1-c1nc(C2CCCCC2)no1	1.7
O=c1c2oc3nc(-c4ccccc4)cc(-c4ccco4)c3c2ncn1/N=C/c1ccc(F)cc1	2.5
O=C(Nc1cccnc1)c1cc2n(n1)C(C(F)(F)F)CC(c1ccco1)N2 (stereo not drawn)	0
C[C@H](Cc1ccc(O)c(O)c1)[C@@H](C)Cc1ccc(O)c(O)c1	0.3
Oc1ccc2ccccc2c1N=Nc1ccccc1F	1.4
CN(C)c1ccc(CNc2nc3ccccc3n2CCN2CCCCC2)cc1	2.2
O=C(Oc1ccc(F)cc1)c1cccs1	-0.65
CCOC(=O)C(NC(C)=O)(Nc1cccc(C)c1)C(F)(F)F (stereo not drawn)	0.06
O=[N+]([O-])c1ccc2c(c1)c(CO)cn2Cc1ccccc1	-0.16
Cc1cccc(Nc2n[nH]c(=S)s2)c1	1.2
SMILES	Dicer inh
O=C(c1ccco1)c1coc2ccc(O)cc12	5.5*
CC(C)CNC(=O)C1CC(c2ccccc2)=NO1 (stereo not drawn)	3.6*
CC1(C)Cc2c(c(N3CCCC3)nc3sc4c(N5CCOCC5)ncnc4c23)CO1	-0.03
CSc1cccc(NC(=O)c2sc3nc(C)cc(C)c3c2N)c1	-0.06
Cc1c(Cl)cccc1S(=O)(=O)N1CCCN(c2nc3ccc(Cl)cc3s2)CC1	-0.8
CCCCC(=O)N(c1ccc2oc(=O)sc2c1)S(=O)(=O)c1ccc(OC)c(OC)c1	3.9*
O=C1ON(c2ccccc2)C(=O)/C1=C/c1ccccc1	0.17
Cc1cc(NC(=O)C(Cl)(Cl)Cl)n(-c2ccccc2)n1	1.9
CC(C)(CCNC(=O)Cc1ccsc1)C(=O)N/N=C/c1ccccc1	-2.5
Fc1cccc(Cl)c1Cn1nnc(-c2c(Cl)cccc2Cl)n1	0.74
O=C(NCc1ccccc1F)NC1CCCCC1	2.4
